Screens deposited in PubChem BioAssay by National Center for Advancing Translational Sciences (NCATS).
GLP1R ag: qHTS of GLP-1 Receptor Agonists | Glucagon-like peptide 1 receptor (Homo sapiens), P43220 | HEK293 GLP-1R CRE-luciferase, luminescence, 4-6 h; cells express a hypersensitive GLP-1R form | Potency, µM (top dose mostly 45.6 µM), without a hit: at the highest dose activation, hits mostly activators | hit rate 0.007% among 380,000 | AID 624172, 2012; further: % of control where 0% means no effect
Target sequence (P43220 whole entry, looked up): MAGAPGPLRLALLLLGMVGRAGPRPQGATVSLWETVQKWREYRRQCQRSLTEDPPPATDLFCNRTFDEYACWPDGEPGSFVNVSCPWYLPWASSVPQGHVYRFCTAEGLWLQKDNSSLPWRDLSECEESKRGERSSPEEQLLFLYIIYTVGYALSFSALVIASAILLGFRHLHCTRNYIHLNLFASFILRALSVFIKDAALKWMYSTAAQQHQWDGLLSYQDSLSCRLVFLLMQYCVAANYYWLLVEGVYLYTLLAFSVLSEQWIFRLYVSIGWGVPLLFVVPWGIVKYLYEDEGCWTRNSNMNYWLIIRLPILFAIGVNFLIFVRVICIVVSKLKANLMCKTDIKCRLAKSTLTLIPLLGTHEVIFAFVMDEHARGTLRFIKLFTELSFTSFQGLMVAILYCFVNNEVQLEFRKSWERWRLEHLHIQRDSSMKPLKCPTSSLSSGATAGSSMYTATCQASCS
a7 integrin act: qHTS for Activators of Integrin-Mediated Alleviation for Muscular Dystrophy; alpha7betagal myoblasts, beta-gal FDG fluorescence, 48 h; hit rate 0.064% among 350,000; Potency, µM (top dose mostly 38.3 µM), for the others: at the highest dose activation, hits mostly activators; AID 624291, 2012;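 further: 100% = response of the positive control SU9516; nearly all actives have a fitted effect of over 60% in size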
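Alpha7betagal+/- myoblasts (passage 13) were plated 16-24 hr, then exposed to compounds (1:260 dilution of DMSO stock) for 48 hours at 37C. After MPER lysis, β-galactosidase reporter activity was read as FDG fluorescence (ex 480/em 540) after 30 minutes.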
HEK293 tox: qHTS of GLP-1 Receptor Inverse Agonists: Cytotox Screen; AID 624418, 2012; Potency, µM (series often up to 38.3 µM), for the others: at the top dose activity change, negative = inhibition, usual class: inhibitors; HEK293 cAMP-luciferase reporter cells, luminescence, 24 h; hit rate 0.13% among 410,000;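 further: loss of luciferase light is scored as toxicity; on the % scale 0 is the no-effect control and ±100 the full control effect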
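Compound-treated cells are incubated 24 hr at 37 deg C under 5% CO2 after a 12 hour attachment period, then luciferase detection reagent is added and luminescence is measured following 12 min at room temperature; lowered signal indicates toxicity.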
BRCA1 expr act: qHTS Assay to Identify Small Molecule Activators of BRCA1 Expression; Potency, µM (doses to about 46.1 µM), inactives show at the top dose activation, hits mostly activators; MCF7-BRCA1-FFLuc reporter, luminescence, 48 h; response scale: scaled: vehicle 0%, 10 µM genistein 100%; AID 624202, 2012; hit rate 1.1% among 380,000; further: nearly all actives have a fitted effect of over 80% in size
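Luminescence from a BRCA1-driven firefly luciferase in MCF7 cells was the read-out, taken 15 min after substrate addition following 48 h compound exposure at 37 °C. Data were normalized to a 10 microM genistein control and DMSO vehicle.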
GLP1R inv ag: qHTS of GLP-1 Receptor Inverse Agonists (Inhibition Mode); HEK293 GLP-1R CRE-luciferase, luminescence, 24 h; GLP-1R form is constitutively active; Potency, µM (titrated, usually from 38.3 µM), inactives show at the highest dose activity change, negative = inhibition, hits mostly inhibitors; hit rate 1.6% among 410,000; further: on the % scale 0 is the no-effect control and ±100 the full control effect; nearly all actives have a fitted effect of over 55% in size
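Readout was luciferase luminescence, measured 12 min after detection reagent at room temperature. Beforehand, GLP-1R reporter HEK293 cells had sat 12 h, then received compounds for 24 hr at 37 deg C.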
The depositor's hits bear a star; ? = inconclusive; / = no result shown. Only some compounds are listed: those with a hit (about 2.7% of all), similar ones and a draw of the others. The call rests on the fitted dose curve; in most records, active means well fitted curve in the direction sought with a large enough effect; inconclusive means small, poorly fitted or top-dose-only effect, or another doubt; inactive means no such curve, though single readings can be large; an effect the other way counts as inactive or inconclusive. Potency means the concentration at half of the fitted maximal effect.

SMILES	GLP1R ag	a7 integrin act	HEK293 tox	BRCA1 expr act	GLP1R inv ag
Cc1ccc(C(=O)NC2(C(F)(F)F)NC(=O)N(c3ccc(Cl)cc3)C2=O)cc1 (configuration not stated)	-4%	16%	-10%	-15%	5.6µM*
O=C1Nc2c(c(=O)[nH]c(=O)n2-c2ccccc2)C1(NS(=O)(=O)c1ccc(Cl)cc1)C(F)(F)F (configuration not stated)	/	/	-5%	/	-3%
CC(Nc1nc(-c2ccc(F)cc2)cs1)c1nc2cc(C(F)(F)F)ccc2n1CCOCCO (configuration not stated)	-5%	0%	8%	23%	-3%
CCc1ccc(/C=C2/Sc3ccccc3N(CC(=O)NCCCN3CCOCC3)C2=O)cc1	-3%	-4%	-10%	3%	8.9µM*
Cc1ccc(-c2cc3ncc(C(=O)c4cc([N+](=O)[O-])ccc4O)cn3n2)cc1	1%	/	-7%	0%	-28%
O=C(Nc1ccc(Cl)cn1)c1ccc(COc2ccccc2Br)o1	14%	3%	16%	11µM*	?
CCc1ccc(NC(=O)c2cc3nc(-c4ccc(C)cc4)cc(C(F)(F)F)n3n2)cc1	-1%	/	2%	-4%	0%
CC(C)(C)C1CCC(=O)N(CCOc2ccccc2)CC1 (configuration not stated)	?	0%	-18%	13µM*	-27%
O=C(c1cc(-c2ccc(F)cc2)on1)N1CCCc2ccccc21	25%	23%	9%	39%	-19%
Cc1cc(C)c2c(/C=C/c3ccc(N(C)C)cc3)ccnc2c1	/	/	/	-28%	/
COc1cc(/C=N/NC(=O)c2ccoc2C)ccc1O	-1%	0%	-3%	?	40%
CCC(C)Sc1cc(-c2nc3ccccn3c2NC2CCCCC2)ccc1OC (configuration not stated)	-1%	-50%	-22%	-81%	5.6µM*
CCCCN(CC)CCNC(=O)c1cn(-c2ccc(Cl)cc2)c(=O)c2ccccc12	7%	-41%	-29%	0%	10µM*
O=c1[nH]c(-c2ccccc2)nc2sc(-c3ccccc3)cc12	3%	6%	-30%	-18%	1%
Cc1c(Cl)cccc1NC(=S)Nc1ccccn1	6%	6%	-23%	-73%	-9%
COC(=O)c1scc(-c2ccc(C)cc2)c1S(=O)(=O)N1CCN(c2ccc(C(C)=O)cc2)CC1	/	/	3%	/	-8%
COCCNC(=O)c1cc2oc3ccccc3c2n1C	16%	30%	11%	10µM*	50%
S=C(CSc1ccccc1)Nc1cccc2ccccc12	-1%	23%	?	1%	6.3µM*
CC(NCCCOc1cccc2ccccc12)c1ccccc1 (configuration not stated)	-1%	-62%	?	-86%	8.9µM*
CC1CCN(C(=O)CSc2nc3ccccc3[nH]2)CC1	-8%	10%	-1%	3.5µM*	6%
COCCNC(=O)C(=O)Nc1c2c(nn1-c1ccccc1)CS(=O)(=O)C2	/	/	-4%	/	7%
Cc1ccc(-c2cc(C(=O)N3CCCc4ccccc43)no2)cc1	10%	-23%	-5%	3.2µM*	?
CNC(=S)N1CCN(c2nc3ccccc3s2)CC1	7%	15%	2%	7.1µM*	8%
COCC(=O)Oc1cc(-c2ccc(C)cc2C)c(OC(=O)COC)c(-c2ccc(C)cc2C)c1	1%	-57%	-17%	-56%	2.5µM*
Fc1ccc(NC(=S)Nc2cc(-c3ccccc3)[nH]n2)cc1Cl	2%	-26%	13µM*	-88%	?
Cc1ccc(NC(=O)c2ccc(OC(=O)CCN3C(=O)c4ccccc4C3=O)cc2)cc1	2%	37%	-9%	7.1µM*	29%
Nc1c(-c2nc(-c3cccs3)no2)nnn1-c1cccc(F)c1	/	/	0%	/	8%
Clc1ccccc1-c1cc2nc(NCCCn3ccnc3)ccn2n1	-4%	/	-3%	10µM*	13%
COc1cccc(Cn2c(=O)cc(C)c3c(C)nn(C)c32)c1	/	/	-1%	/	-21%
